Screens: PubChem BioAssay, National Center for Advancing Translational Sciences (NCATS)
D1 agonist = agonists of human D1 dopamine receptor; P21728; HEK293 T-REx D1 cells, calcium flux, agonist mode; activation, % at 2 µM; 1% of 360,000 active; also: 0% is about no effect
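Inducible HEK293 T-REx D1 cells, force-coupled to calcium signalling, were plated at 4000 cells/well with tetracycline and held overnight at 30 C. After no-wash calcium dye loading, compound-evoked calcium rise over 180 s flagged agonists.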
TRHR enhancer = allosteric enhancers of human TRH receptor. TRHR cells, fluo-8 calcium fluorescence, EC20 TRH enhancement. enhancement, % at 2 µM. P34981. 0.66% of 360,000 active; in the data active = enhancement above about 30%; also: 0% is about no effect
Target sequence (P34981 whole entry, looked up): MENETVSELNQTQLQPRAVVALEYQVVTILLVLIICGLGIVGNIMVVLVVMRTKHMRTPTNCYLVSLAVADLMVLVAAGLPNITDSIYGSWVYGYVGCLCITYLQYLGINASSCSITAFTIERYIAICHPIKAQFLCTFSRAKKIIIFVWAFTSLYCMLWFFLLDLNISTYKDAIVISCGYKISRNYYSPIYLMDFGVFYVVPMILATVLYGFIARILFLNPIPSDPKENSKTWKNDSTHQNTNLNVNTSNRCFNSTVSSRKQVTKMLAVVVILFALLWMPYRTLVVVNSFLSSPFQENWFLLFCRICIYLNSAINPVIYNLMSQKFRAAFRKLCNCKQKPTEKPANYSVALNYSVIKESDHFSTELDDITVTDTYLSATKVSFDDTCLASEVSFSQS
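Enhancer read-out: after compound pinning and an initial kinetic agonist-mode read, an EC20 of TRH (10 nM final) was injected and fluo-8 calcium signal (Ex 480/Em 530) followed at 1 s/cycle for 100 cycles in TRHR-expressing cells.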
D1 PAM = human D1 dopamine receptor positive modulation; HEK293 TREx D1 cells, calcium flux, dopamine EC20 potentiation; potentiation, % at 10 µM; P21728; AID 504651; 0.036% of 360,000 active; in the data active = potentiation above about 30%; also: 0% is about no effect
D1 antag = human D1 dopamine receptor antagonism; HEK293 TREx D1 cells, calcium flux, dopamine EC80; active compounds read low; activity change, negative = inhibition, % at 10 µM; 3.2% of 360,000 active; AID 504652; in the data active = activity change below about -30%; also: % is scaled to controls: 0 for no effect and ±100 for the full control effect
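HEK293 T-REx cells expressing inducible, force-coupled D1 receptor; no-wash Ca dye, 30–90 min RT. Cmpd → 180 s read at 1 Hz → EC80 DA → 180 s read.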
TRHR agonist = TRH receptor (human) agonism. P34981. TRHR cells, calcium flux fluo-8, FDSS agonist mode. activation, % at 2 µM. 0.18% of 360,000 active. AID 493084; also: 0% is about no effect
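Steps: seed TRHR cells overnight; add fluo-8 no-wash Ca dye, RT 30 min–1.5 h; record 10 s baseline; pin-transfer compounds; monitor fluorescence 1 cycle/s for the agonist window. Calcium increases flag candidate agonists.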
* hit, by the source's call; x = no result shown. Sampled rows, rich in hits. Any-hit rate of the full collection: about 4.6%. Rule as the data show it, unless noted: active = activation above about 30%; inactive = the rest.

SMILES	D1 agonist	TRHR enhancer	D1 PAM	D1 antag	TRHR agonist
COc1ccc(-c2nc(-c3cccc(C)c3)no2)cc1OC	1	2	5	-3	0
COc1cc(C(=O)NCc2nc3cccnc3n2Cc2ccc(C)cc2)cc(OC)c1OC	0	-2	-4	7	0
CC(CCc1ccccc1)NC(=O)C1CCCN(C(=O)c2cc3sccc3n2C)C1 (configuration not stated)	1	-13	-9	-39*	-2
CCc1nnc(NC(=O)c2ccc(OC)cc2OC)s1	3	2	-3	-30*	0
COc1ccc(C2CC(c3ccccc3)=NN2C(=O)CCC(=O)O)cc1 (configuration not stated)	2	33*	-3	1	1
CCOC(=O)Cc1cc(=O)[nH]c(/N=C(\N)Nc2ccc(C)c(C)c2)n1	4	1	-7	-44*	0
Cc1cccc(NC(=O)C(=O)c2cc(C)n(-c3ccccc3)c2C)c1C	3	-1	-2	-1	0
COc1ccc(C2Nc3ccccc3C(=O)N2c2ccccc2)cc1Cn1cc([N+](=O)[O-])cn1 (configuration not stated)	1	9	0	-4	1
Cc1nnc(SCCOC(N)=O)n1C	6	2	1	-6	0
COc1ccccc1CCNC(=O)C1(c2cccs2)CCOCC1	-1	-6	-2	x	0
Cc1ccc(NC(=O)CSc2nc3c([nH]c4ccccc43)c(=O)n2C)cc1	-1	-1	0	-33*	0
CCc1nnc(NC(=O)c2cc(=O)c3cc(C)ccc3o2)s1	1	14	-2	-17	0
O=C(c1ccco1)N1CCN(CCOCCOc2cccc3ccccc23)CC1	1	7	2	-53*	0
Cc1cccc(-c2noc(-c3cc(C(C)C)[nH]n3)n2)c1	42*	-6	-3	-9	5
CCOC(=O)c1cc(OC(=O)c2cc(OC)c(OC)c(OC)c2)n(-c2ccccc2)n1	0	-5	-3	-10	1
CCN(CC)c1ccc(NS(=O)(=O)c2cc3[nH]c(=O)c(=O)[nH]c3cc2C)c(C)c1	1	4	-2	-38*	0
COc1ccc(-c2noc(-c3ccc(NCc4ccc(C)cc4)c([N+](=O)[O-])c3)n2)cc1OC	7	-2	1	-68*	1
COc1ccc(NC(=O)CN2CCN(C(=O)C3CCCO3)CC2)c(OC)c1 (configuration not stated)	50*	15	3	4	0
COc1cc(O)c(C(=O)/C=C/c2ccccc2)c(OC)c1	2	-5	-3	-56*	0
N[C@@H](Cc1ccc(O)cc1)c1nnc([C@H](CCC(=O)O)NC(=O)C2CCNCC2)o1	-1	-11	-2	-41*	0
Cc1cc(-n2c(SCC(=O)NCc3ccccc3)nc3ccsc3c2=O)ccc1Cl	3	-1	-1	-29	0
Cc1cccc(C)c1NC(=O)CNC(=O)c1ccncc1	1	6	-3	10	1
CCOc1cc(-c2ccc(OC(=O)c3ccc(Cl)cc3)c(OC)c2)cc(=O)c2c(C)oc(C)c12	0	-2	1	-2	1
CCOc1ccc(Cn2nnc(C(=O)Nc3cccc(SC)c3)c2N)cc1	28	8	5	23	2
CCOc1ccc2[nH]c(=O)c(CN(CC3CCCN3CC)C(=O)NCc3ccccc3)cc2c1 (configuration not stated)	3	2	5	-50*	0
SMILES	D1 agonist	TRHR enhancer	D1 PAM	D1 antag	TRHR agonist
COc1cccc(NS(=O)(=O)c2ccc3[nH]cc(C(=O)NC4CC4)c(=O)c3c2)c1	-1	2	-7	-6	0
S=C(Nc1ccccc1)Nc1ccc(Cl)cc1Cl	3	4	9	-10	0
COc1cccc(-c2nc3ccc(O)cc3c(=O)o2)c1	2	36*	4	0	0
COc1ccc(CCNC(=O)c2c(C)oc3nc(C)nc(N4CCOCC4)c23)cc1OC	0	10	-1	-10	1
COc1cc2c(cc1OC)C(c1ccccc1)N(C(=O)CCl)CC2 (configuration not stated)	2	-5	-5	-32*	4
COC(=O)c1cc(-c2ccc(C)cc2)c2c(=O)n(C)c(=O)n(C)c2n1	2	1	-2	-2	1
COc1ccccc1C(=O)Nc1ccncc1	1	35*	-4	6	0
COc1cc2cncc(Cc3ccc(Cl)cc3)c2cc1OC	5	1	0	-45*	0
CC(C)CC1(C)NC(=O)N(CC(=O)Nc2cccc(S(=O)(=O)N(C)c3ccccc3)c2)C1=O (configuration not stated)	0	0	0	-39*	0
O=C(NCCc1ccccc1)C1COc2ccccc2C1 (configuration not stated)	3	-2	-3	-7	0
CCOc1ccc2noc3c2c1C(=O)c1ccccc1-3	98*	1	2	-24	46*
Cc1cccc(OCCCCNCc2ccccc2)c1	8	-2	-3	15	0
CCCc1cc(=O)[nH]c2nnc(SCC(=O)N3CC(C)OC(C)C3)n12 (configuration not stated)	3	2	-2	-65*	0
CCOc1ccc(C(c2c(O)cc(C)n(CCOC)c2=O)N2CCN(c3ccccc3)CC2)cc1 (configuration not stated)	0	3	-2	8	1
CC(=O)Nc1nonc1-c1nnc(SCC(=O)Nc2ccc(C)cc2)n1-c1ccccc1	0	1	0	-23	-1
CCc1ccc(NC(=O)Cn2c(=O)n(-c3cc(OC)c(OC)c(OC)c3)c(=O)c3ccccc32)cc1	-1	-5	0	-10	1
CCN(CC)c1ccc2cc(-c3nnc(-c4ccncc4)o3)c(=O)oc2c1	199*	12	-9	-18	285*
Cc1ccc(NC(=O)C(=O)NCC(c2cccnc2)N2CCN(c3ccccc3F)CC2)cc1Cl (configuration not stated)	0	-10	0	-9	0
COc1ccc(-c2noc(CSc3nc4ccccc4c(=O)n3-c3ccc(C)cc3)n2)cc1	6	33*	-1	6	0
Cc1ccc(CSc2nc(N)cc(N)n2)cc1	1	20	0	-8	0
O=C(O)C(Sc1ccncn1)c1ccccc1 (configuration not stated)	1	2	2	-35*	0
CCS(=O)(=O)N1CCC(C(=O)NCC2CCCO2)CC1 (configuration not stated)	2	1	0	-36*	1
Cc1ccc(NC(=O)C(=O)NCCc2c[nH]c3ccccc23)c(C)c1	30*	11	2	5	4
